# Compound activity deposited in PubChem BioAssay by National Center for Advancing Translational Sciences (NCATS).
# GLP-1R agonist = activates the human GLP-1 receptor. HEK293 GLP-1R CRE-luciferase, luminescence, 4-6 h; cells express a hypersensitive GLP-1R form. Potency, µM (titrated, usually from 45.6 µM), for inactives: at the top dose activation, actives largely listed as activators. hit rate 0.007% among 380,000. AID 624172; also: % of control where 0% means no effect
# Target sequence (P43220 whole entry, looked up): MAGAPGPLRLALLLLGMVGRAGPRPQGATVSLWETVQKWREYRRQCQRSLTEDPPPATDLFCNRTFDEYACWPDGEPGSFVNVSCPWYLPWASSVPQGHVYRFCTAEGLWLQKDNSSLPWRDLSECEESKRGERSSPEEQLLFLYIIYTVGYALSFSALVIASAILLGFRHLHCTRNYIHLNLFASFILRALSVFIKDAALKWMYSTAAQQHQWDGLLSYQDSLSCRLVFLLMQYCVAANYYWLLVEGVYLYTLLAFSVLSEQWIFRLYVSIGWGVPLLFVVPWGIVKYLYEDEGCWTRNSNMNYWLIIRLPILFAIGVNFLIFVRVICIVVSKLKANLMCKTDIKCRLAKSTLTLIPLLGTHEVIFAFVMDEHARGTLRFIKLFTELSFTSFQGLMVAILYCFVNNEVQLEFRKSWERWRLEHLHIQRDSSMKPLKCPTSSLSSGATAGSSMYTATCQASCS
# GLP1R inv ag = inverse agonists of human GLP-1 receptor; HEK293 GLP-1R CRE-luciferase, luminescence, 24 h; GLP-1R form is constitutively active; Potency, µM (top dose mostly 38.3 µM), without a hit: at the highest dose activity change, negative = inhibition, actives largely listed as inhibitors; hit rate 1.6% among 410,000; AID 624417; also: % is scaled to controls: 0 for no effect and ±100 for the full control effect; nearly all actives have a fitted effect of over 55% in size
#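 HEK293 cells stably co-expressing a cAMP-responsive luciferase reporter and constitutively active GLP-1R were seeded, incubated 12 h, then exposed to compounds for 24 h at 37 C. Luminescence was read 12 min after detection reagent; inverse agonists lower signal.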
# ATXN viability = reduces viability in counter-screen for ATXN expression inhibitors; Potency, µM (titrated, usually from 56.7 µM), usual class: cytotoxic; S2 cells (HEK-293 line with an ATXN2-luciferase reporter) viability, CellTiter-Fluor protease fluorescence, 24 h; hit rate 0.49% among 400,000; AID 651635; also: nearly all actives have a fitted effect of over 40% in size
# ATXN2 expr inh = ATXN2 expression inhibition; HEK-293 ATXN2-luciferase reporter, luminescence, 24 h; Potency, µM (top dose mostly 57 µM), for inactives: at the highest dose activity change, negative = inhibition, most hits filed as inhibitors; hit rate 0.72% among 360,000; also: % is scaled to controls: 0 for no effect and ±100 for the full control effect; nearly all actives have a fitted effect of over 55% in size
#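 ATXN2-luciferase reporter cells (luciferase flanked by upstream and downstream ATXN2 gene portions) were treated 24 h at 37 °C with compounds at up to 57 uM. SteadyGlo luminescence gave expression; GF-AFC fluorescence gave viability.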
# HepG2 tox = HepG2 cytotoxicity, counter-screen for TGF-b inhibitors; HepG2 CAGA-GFP viability, ATP luminescence, 18 h; Potency, µM (titrated, usually from 46.1 µM), for inactives: at the top dose activity change, negative = cytotoxicity, most hits filed as cytotoxic; hit rate 0.76% among 410,000
#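 HepG2 CAGA-GFP cells (1000/well, DMEM with 1% FBS) received compound, then TGF-beta at 500 pg/mL final, and were incubated 18 hours at 37 degrees C. Viability was read by CellTiter-Glo luminescence. Media-only wells were set as complete cell-killing and DMSO as no toxicity.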
# TGFb SMAD3 inh = TGF-b pathway inhibition | HepG2 CAGA-GFP TGF-b/SMAD3 reporter, GFP fluorescence, 18 h; TGF-beta stimulated, 500 pg/mL final | AID 588855 | hit rate 1.2% among 410,000 | Potency, µM (titrated, usually from 46.1 µM), inactives show at the highest dose activity, negative = inhibition, usual class: inhibitors; also: % is scaled to controls: 0 for no effect and ±100 for the full control effect; nearly all actives have a fitted effect of over 65% in size
#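 HEPG2 CAGA-GFP cells (1000/well, DMEM with 1% FBS) were pre-incubated 2 h at 37 degrees C, given compound by pin tool, then stimulated with TGF-beta at 500 pg/mL final for 18 h before per-cell GFP fluorescence imaging.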
# Numbers without * were called inactive; i = inactive; u = inconclusive; x = no result shown; ! = a repeat was not active. Shown are actives, neighbours in structure and some others; about 3.7% of the full set was active somewhere. Calls follow the shape of the dose curve; as a rule, active = well fitted curve in the direction sought with a large enough effect; inconclusive = small, poorly fitted or top-dose-only effect, or another doubt; inactive = no such curve, though single readings can be large; an effect the other way counts as inactive or inconclusive. Potency is read from the fitted curve at half-maximal effect.
SMILES,GLP-1R agonist,GLP1R inv ag,ATXN viability,ATXN2 expr inh,HepG2 tox,TGFb SMAD3 inh
Cc1nnc(SCC(=O)Nc2ccc(Br)cc2)[nH]c1=O,x,10%,i,-8%,-6%,5%
Cc1cccc(C)c1OCC(=O)N[C@@H](Cc1ccccc1)[C@@H](O)C[C@H](Cc1ccccc1)NC(=O)[C@H](C(C)C)N1CCCNC1=O,-4%,x,32µM*,u,-8%,13µM*
O=C(CCS(=O)(=O)c1nc(-c2ccc3c(c2)OCO3)cc(C(F)(F)F)n1)Nc1ccc(F)cc1F,x,14%,x,x,-70%,18µM*
O=C1CCCc2ccccc2N1Cc1ccc(Cl)cc1Cl,-6%,11µM*,i,u,-30%,u
O=C(CN1C(=O)NC(Cc2c[nH]c3ccccc23)C1=O)Nc1cccc(S(=O)(=O)N2CCCCCC2)c1 (stereo not given),-9%,u,i,-20%,-47%,u
Cc1ccccc1N=C(NOCc1ccccc1)c1nonc1N,-1%,10µM*,i,2%,-3%,-40%
Cc1nc(-c2cccs2)sc1C(=O)NN,u,17%,i,-15%,10%,-4%
COc1cc(CNC(=O)c2cccc(COc3ccc(Cl)cc3)c2)cc(OC)c1,-10%,3.2µM*,i,u,-2%,u
Oc1c(Br)cc(Br)cc1CNc1cccc2cccnc12,-1%,u,i,x,-63%,u
CCOC(=O)[C@@](C)(N)Cc1ccc(O)c(O)c1,0%,x,u,-26%,x,x
Cc1oc(-c2ccccc2Cl)nc1CS(=O)CC(=O)N1CCN(c2cccc(C(F)(F)F)c2)CC1 (stereo not given),x,u,x,x,-105%,11µM*
Cc1cc(C)c2nc(N(CCCN(C)C)C(=O)c3ccc4c(c3)CCCC4)sc2c1,-10%,4.5µM*,u,u,-60%,u
CCN1CCN(CCCNC(=O)c2ccc3c(c2)NC(=O)/C(=C\c2cccc(C)c2)S3)CC1,0%,7.1µM*,u,x,13µM*,u
CCOc1ccc2c(ccc(/C=C/c3cc(C)c4cccnc4c3O)[n+]2C)c1,-30%,u,7.5µM*,u,-103%,7.1µM*
CC(C)OC(=O)[C@H](C)N[P@](=O)(OC[C@H]1O[C@@H](n2ccc(=O)[nH]c2=O)[C@](C)(F)[C@H]1O)Oc1ccccc1,x,x,x,-7%,x,x
CCN(CCCNC(=O)c1cc2c(=O)[nH]c3ccc(C)cc3c2s1)Cc1ccccc1,x,u,u,u,13µM*,11µM*
O=C(NCCN1CCCCC1)c1ccc(Cn2c(SCc3ccc(F)cc3)nc3cccnc32)cc1,x,-19%,x,x,-54%,-28%
CCSc1nc2ccccc2n1C(=O)/C=C/c1ccc(OC)c(OC)c1,-13%,u,8.9µM*,7.9µM*,-52%,u
NS(=O)(=O)c1ccc(NC(=O)c2c(F)cccc2Cl)cc1,0%,-9%,i,-32%,-20%,0%
CCOc1ccccc1N=Nc1c(C)[nH]n(-c2nc(-c3ccccc3)cs2)c1=O,x,x,x,8%,x,x
CCc1ccc(NCc2cc3ccc(OC)cc3n(CC(=O)Nc3ccc(C)c(Cl)c3)c2=O)cc1,-4%,6%,i,13%,0%,22%
Nc1c(Cl)cc(C2=NCCn3c2c2ccc([N+](=O)[O-])cc2[n+]3[O-])cc1Cl,14%,11%,u,u,-35%,11µM*
C=CCN1C(=O)/C(=C\c2ccc(OC(=O)c3ccco3)c(OC)c2)SC1=S,9%,16%,u,x,3%,36%
CCOC(=O)N1CCN([N+]([O-])=NOc2cc(O/N=[N+](\[O-])N(CC)CC)c([N+](=O)[O-])cc2[N+](=O)[O-])CC1,x,x,x,x,1%,-24%
Cc1c(C(=O)c2no[n+]([O-])c2C(=O)c2cnn(C)c2C)cnn1C,-21%,u,x,u,11µM*,7.9µM*
SMILES,GLP-1R agonist,GLP1R inv ag,ATXN viability,ATXN2 expr inh,HepG2 tox,TGFb SMAD3 inh
NC(=O)NC1N=C([O][Al])NC1=O (stereo not given),x,x,i,-12%,x,x
COc1cc(SC)ccc1C(=O)Nc1ccc(Cl)cn1,-3%,2.2µM*,u,u,-12%,-24%
COc1cc(OC)c(/C=C/c2c3ccccc3cc[n+]2C)c(OC)c1,x,x,x,x,-22%,10µM*
CCCCCc1c2c(cc(O)c1C(=O)O)OC(=O)c1cc(C(=O)CCCC)c(OC)cc1O2,-5%,u,i,u,-60%,u
O=C(c1cccs1)N1CCCC1,3%,6%,i,4%,-14%,-5%
O=C(c1ccc(-c2ccccc2)cc1)N1CCN(c2ccc3c(c2)C2CC3CCN2C(=O)OCc2ccccc2)CC1 (stereo not given),-2%,u,i,4%,12%,u
CNC(=O)c1ccc2nc(-c3cccc(C)c3)c(-c3cccc(C)c3)nc2c1,x,x,x,x,-48%,u
COc1cc(-c2nc(C(=O)NC3CCN(Cc4ccccc4)CC3)cc3c2[nH]c2ccccc23)cc(OC)c1OC,8%,u,i,-31%,-16%,-39%
COc1ccccc1C=NN=C(NN=Cc1ccccc1OC)NN=Cc1ccccc1OC,-7%,2.2µM*,u,0%,-29%,u
CN(C)c1nc(NCc2ccccc2)nc(N/N=C/c2ccc(Br)cc2)n1,4%,-4%,i,x,-18%,-27%
Cc1cc(C)c2c(=O)n3c(nc2c1)C(Cc1ccccc1)NC(=O)c1cccnc1-3 (stereo not given),14%,-17%,10µM*,-35%,-29%,u
CC1CC(C)CN(C(=O)CNC(=O)c2sc3ccccc3c2Cl)C1 (stereo not given),-9%,3.2µM*,i,-19%,-26%,u
CNc1ccc(Br)cc(C(=O)/C=C/c2ccc3c(c2)OCO3)c1=O,-14%,u,i,u,-1%,u
